# Measurements reported in PubChem BioAssay (NCATS).
# Where “and” joins values, the source holds several entries; their conditions need not be identical. Equal values may be shown once. Results filed as inconclusive are left out. Calls of active or inactive are those of the source. Unless noted, the call rests on the fitted dose curve; in most records, active means well fitted curve in the direction sought with a large enough effect; inconclusive means small, poorly fitted or top-dose-only effect, or another doubt; inactive means no such curve, though single readings can be large; an effect the other way counts as inactive or inconclusive.
# Tests used:
# [1] = Primary qHTS for inhibitors of nuclear receptor binding SET domain protein 2 (NSD2) in an isogenic RCH-ACV NSD2 p.E1099K mutant (9B) (AID 1645876); conditions: RCH-ACV NSD2 E1099K (9B) viability, CellTiter-Glo, 72 h; series mostly up to 44.9 µM; further: potency means the concentration at half of the fitted maximal effect; nearly all actives have a fitted effect of over 70% in size
# [2] = Primary qHTS for inhibitors of nuclear receptor binding SET domain protein 2 (NSD2) in an RCH-ACV wild type WT cells (2C) (AID 1645877); conditions: RCH-ACV (leukaemia line) NSD2 WT (2C) viability, CellTiter-Glo, 72 h; series mostly up to 44.9 µM; further: nearly all actives have a fitted effect of over 70% in size; further: potency means the concentration at half of the fitted maximal effect
# [3] = NCATS anti-infectives library activity on HEK293 viability as a counter-qHTS vs the C. elegans viability qHTS (AID 1745854); conditions: HEK293 viability counter-screen; series mostly up to 41.8 µM;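 further: HEK293 cells exposed to compounds for 24 hr before the viability read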
# Outline: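 Counter-screen for cytotoxicity: HEK293, 24 hr, 37C, compounds up to 41.7 uM final (a dilution series, 1:5). Readout CellTiter-Glo luminescence, 10 min RT. Digitonin control, 83.3 uM final.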
# [4] = NCATS anti-infectives library activity on the primary C. elegans qHTS viability assay (AID 1745855; calls by dose curve; further: potency means the concentration at half of the fitted maximal effect); conditions: C. elegans worm area imaging, day 7; series mostly up to 41.8 µM
# Outline: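 GFP read-out by 488 nm laser cytometry at day 0, 3 and 7, gated on object perimeter, area and peak intensity, scored viability of PE254-GFP-FLuc worms exposed to compound in S medium with bacterial capsules at 21 °C.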
# [5] = target: Rap guanine nucleotide exchange factor 3 (Homo sapiens) (UniProt O95398); experiment: Confirmatory qHTS for antagonist of cAMP-regulated guanine nucleotide exchange factor 3 (EPAC1) (AID 1645880); conditions: EPAC1 Rap1B-BODIPY-GDP exchange, fluorescence; series mostly up to 115 µM; further: nearly all actives have a fitted effect of over 55% in size
# Chain of Rap guanine nucleotide exchange factor 3 (Homo sapiens) (O95398 whole entry, looked up): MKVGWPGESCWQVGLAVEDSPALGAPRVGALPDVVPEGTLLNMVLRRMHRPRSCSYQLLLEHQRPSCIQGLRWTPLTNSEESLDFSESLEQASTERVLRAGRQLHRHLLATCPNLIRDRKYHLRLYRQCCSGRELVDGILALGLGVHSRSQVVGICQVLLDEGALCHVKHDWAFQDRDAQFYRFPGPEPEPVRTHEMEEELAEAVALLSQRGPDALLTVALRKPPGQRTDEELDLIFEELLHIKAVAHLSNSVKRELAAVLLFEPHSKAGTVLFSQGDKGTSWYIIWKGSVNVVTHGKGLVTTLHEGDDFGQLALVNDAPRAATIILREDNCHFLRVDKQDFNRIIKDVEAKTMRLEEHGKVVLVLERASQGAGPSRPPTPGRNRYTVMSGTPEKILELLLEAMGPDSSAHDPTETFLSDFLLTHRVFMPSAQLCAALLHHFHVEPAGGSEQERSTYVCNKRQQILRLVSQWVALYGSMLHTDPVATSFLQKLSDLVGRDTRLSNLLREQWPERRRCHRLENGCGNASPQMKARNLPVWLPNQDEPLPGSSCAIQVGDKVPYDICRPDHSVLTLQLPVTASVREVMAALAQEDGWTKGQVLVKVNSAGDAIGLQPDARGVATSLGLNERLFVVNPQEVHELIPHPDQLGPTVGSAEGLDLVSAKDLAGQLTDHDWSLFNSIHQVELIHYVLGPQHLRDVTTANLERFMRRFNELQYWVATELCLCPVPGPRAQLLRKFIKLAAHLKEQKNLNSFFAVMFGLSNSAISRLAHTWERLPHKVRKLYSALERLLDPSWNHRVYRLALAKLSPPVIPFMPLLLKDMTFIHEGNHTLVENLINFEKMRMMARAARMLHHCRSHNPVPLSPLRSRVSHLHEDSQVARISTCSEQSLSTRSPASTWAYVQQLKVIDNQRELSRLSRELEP
# Outline: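 Released BODIPY-GDP fluoresces less than Rap1-bound BODIPY-GDP; the signal is followed at 480/540 nm at 5-min intervals over 30 min, after 5 min at room temperature. Reactions contain 100 nM EPAC1, 250 nM RAP1B-BODIPY-GDP and 50 uM GDP; results are normalized to ATA and DMSO.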
# [6] = target: Rap guanine nucleotide exchange factor 3 (Homo sapiens) (UniProt O95398); experiment: Confirmatory qHTS for agonist of cAMP-regulated guanine nucleotide exchange factor 3 (EPAC1) (AID 1645881); conditions: EPAC1 Rap1B BODIPY-GDP exchange fluorescence; series mostly up to 154 µM;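 further: EPAC1 catalysed release of BODIPY-GDP from Rap1B seen as fluorescence loss; nearly all actives have a fitted effect of over 75% in size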
# [7] = target: Rap guanine nucleotide exchange factor 4 (Homo sapiens) (UniProt Q8WZA2); experiment: Confirmatory qHTS for agonist of cAMP-regulated guanine nucleotide exchange factor 4 (EPAC2) (AID 1645884); conditions: EPAC2 GEF activity, Rap1B-BODIPY-GDP fluorescence; series mostly up to 154 µM;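 further: nucleotide exchange releases bodipy-GDP from Rap1 and this lowers its fluorescence; nearly all actives have a fitted effect of over 65% in size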
# Chain of Rap guanine nucleotide exchange factor 4 (Homo sapiens) (Q8WZA2 whole entry, looked up): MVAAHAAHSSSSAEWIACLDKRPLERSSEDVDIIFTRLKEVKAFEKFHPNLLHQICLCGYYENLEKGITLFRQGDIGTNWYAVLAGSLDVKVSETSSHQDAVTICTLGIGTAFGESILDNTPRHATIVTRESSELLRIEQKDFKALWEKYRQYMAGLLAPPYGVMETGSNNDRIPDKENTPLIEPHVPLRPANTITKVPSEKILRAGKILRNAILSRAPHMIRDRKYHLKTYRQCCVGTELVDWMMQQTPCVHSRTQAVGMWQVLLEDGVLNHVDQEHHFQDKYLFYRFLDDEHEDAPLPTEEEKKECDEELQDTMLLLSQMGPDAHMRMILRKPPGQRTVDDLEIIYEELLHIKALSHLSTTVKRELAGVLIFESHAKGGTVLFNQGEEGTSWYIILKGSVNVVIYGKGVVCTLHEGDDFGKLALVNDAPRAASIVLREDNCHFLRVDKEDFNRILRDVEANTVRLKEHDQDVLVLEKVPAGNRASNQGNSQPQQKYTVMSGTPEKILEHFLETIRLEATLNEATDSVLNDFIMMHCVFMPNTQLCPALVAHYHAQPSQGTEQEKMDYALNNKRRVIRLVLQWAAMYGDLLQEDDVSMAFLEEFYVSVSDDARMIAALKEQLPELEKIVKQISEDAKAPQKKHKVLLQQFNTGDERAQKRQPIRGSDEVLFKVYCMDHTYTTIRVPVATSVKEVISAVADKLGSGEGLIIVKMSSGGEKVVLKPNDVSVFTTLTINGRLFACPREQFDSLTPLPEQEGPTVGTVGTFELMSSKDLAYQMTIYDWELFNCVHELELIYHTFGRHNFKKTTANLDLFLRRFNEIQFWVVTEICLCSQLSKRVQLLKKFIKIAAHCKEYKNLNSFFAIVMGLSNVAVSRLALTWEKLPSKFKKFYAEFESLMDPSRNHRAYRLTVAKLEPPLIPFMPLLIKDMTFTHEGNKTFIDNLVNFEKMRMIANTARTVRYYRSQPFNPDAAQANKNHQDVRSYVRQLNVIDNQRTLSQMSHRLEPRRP
smiles,measurement,setting,value
O=c1oc2cc(O)ccc2s1,Potency,[1],20.9 µM (active)
same,Potency,[2],20.9 µM (active)
same,outcome,[3],inactive
CC(C)C[C@H](NC(=O)[C@H](Cc1ccccc1)NC(=O)c1cnccn1)B(O)O,Potency,[1],3.8 nM (active) and 5.2 nM (active) and 26.3 nM (active)
same,Potency,[2],3.8 nM (active) and 6.5 nM (active) and 18.6 nM (active)
same,Potency,[4],2.3 µM (active)
COC(=O)C1=C(C)NC(C)=C(C(=O)OCCCN2CCC(c3ccccc3)(c3ccccc3)CC2)C1c1cccc([N+](=O)[O-])c1 (centres undefined),Potency,[1],7.42 µM (active) and 7.5 µM (active)
same,Potency,[2],6.61 µM (active) and 5.96 µM (active)
same,Potency,[5],inactive
same,outcome,[6],inactive
same,outcome,[7],inactive
O=C(O)c1cccnc1Nc1cccc(C(F)(F)F)c1,Potency,[2],inactive
COC(=O)N[C@H](C(=O)N[C@@H](Cc1ccccc1)[C@@H](O)CN(Cc1ccc(-c2ccccn2)cc1)NC(=O)[C@@H](NC(=O)OC)C(C)(C)C)C(C)(C)C,outcome,[3],inactive
CN1CCC(=C2c3ccccc3CCc3sccc32)CC1,Potency,[2],23.5 µM (active)
